This note sets out measurements from publication PMC11006913.

Where a chain is given by its changes, count along the chain named.

Holding throughout (test): PBM; 200 nM protein, PBS
Conditions in all cases: dsDNA, one strand shown

The target of test [1] is SHOX (Homo sapiens, UniProt O15266 103-189).
The target in test [2] is ALX4 (Homo sapiens, UniProt Q9H161 200-286).
For test [3], the target named is ALX4 (Homo sapiens, UniProt Q9H161 200-286, Q225E).
The target of test [4] is ALX1 (Homo sapiens, UniProt Q15699 118-204, L144V).
Chain of ALX1 (Homo sapiens, UniProt Q15699 118-204, L144V) (Q15699 118-204 L144V): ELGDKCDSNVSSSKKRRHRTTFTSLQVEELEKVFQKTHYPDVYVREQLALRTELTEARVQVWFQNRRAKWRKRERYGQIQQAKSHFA
Test [5] addresses SHOX (Homo sapiens, UniProt O15266 103-189, R173C).
Test [6] concerns the target ALX1 (Homo sapiens, UniProt Q15699 118-204, L144R).
Test [7] has as its target ALX1 (Homo sapiens, UniProt Q15699 118-204).
Test [8] addresses HOXB6 (Homo sapiens, UniProt P17509 132-218, K202E).
For test [9], the target named is ALX3 (Homo sapiens, UniProt O95076 139-225, N203Q).
Chain of ALX3 (Homo sapiens, UniProt O95076 139-225, N203Q) (O95076 139-225 N203Q): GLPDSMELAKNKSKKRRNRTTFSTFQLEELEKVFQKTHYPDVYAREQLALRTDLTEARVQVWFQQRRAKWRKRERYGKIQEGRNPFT
The target in test [10] is ALX3 (Homo sapiens, UniProt O95076 139-225).
Chain of ALX3 (Homo sapiens, UniProt O95076 139-225) (O95076 139-225): as the sequence (O95076 139-225 N203Q) above, with Q65N counted along it
For test [11], the target named is ALX3 (Homo sapiens, UniProt O95076 139-225, L168Q).
Chain of ALX3 (Homo sapiens, UniProt O95076 139-225, L168Q) (O95076 139-225 L168Q): as the sequence (O95076 139-225 N203Q) above, with L30Q, Q65N counted along it
Test [12] concerns the target ALX3 (Homo sapiens, UniProt O95076 139-225, L168V).
The target in test [13] is ALX3 (Homo sapiens, UniProt O95076 139-225, N203S).
Chain of ALX3 (Homo sapiens, UniProt O95076 139-225, N203S) (O95076 139-225 N203S): as the sequence (O95076 139-225 N203Q) above, with Q65S counted along it
The target in test [14] is HOXB6 (Homo sapiens, UniProt P17509 132-218).
Chain of HOXB6 (Homo sapiens, UniProt P17509 132-218) (P17509 132-218): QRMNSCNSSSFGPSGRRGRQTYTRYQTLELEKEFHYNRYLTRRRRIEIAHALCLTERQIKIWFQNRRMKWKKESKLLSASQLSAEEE
The target in test [15] is T1, PAX4 (Homo sapiens, UniProt O43316 9-242, R200K).
T1 sequence: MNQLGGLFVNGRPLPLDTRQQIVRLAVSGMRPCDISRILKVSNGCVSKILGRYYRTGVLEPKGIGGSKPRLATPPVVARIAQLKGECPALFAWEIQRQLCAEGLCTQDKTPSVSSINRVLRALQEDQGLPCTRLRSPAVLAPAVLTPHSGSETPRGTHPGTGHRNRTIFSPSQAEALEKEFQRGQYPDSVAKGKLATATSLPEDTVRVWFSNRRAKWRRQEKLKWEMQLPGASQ

For test [16], the target named is T2, PAX4 (Homo sapiens, UniProt O43316 9-242).
T2 sequence: T1 sequence with K192R

Test [17] deals with MSX2 (Homo sapiens, UniProt P35548 130-214, R199I).
Chain of MSX2 (Homo sapiens, UniProt P35548 130-214, R199I) (P35548 130-214 R199I): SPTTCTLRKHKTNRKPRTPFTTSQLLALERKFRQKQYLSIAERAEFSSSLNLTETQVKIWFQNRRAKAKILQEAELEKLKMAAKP
Test [18] concerns the target T3, PAX4 (Homo sapiens, UniProt O43316 9-242, R200Q).
T3 sequence: T1 sequence with K192Q

Test [19] addresses T4, PAX4 (Homo sapiens, UniProt O43316 9-242, F177V).
T4 sequence: T1 sequence with F169V, K192R

Test [20] concerns the target MSX2 (Homo sapiens, UniProt P35548 130-214).
Test [21] deals with T5, PAX4 (Homo sapiens, UniProt O43316 9-242, F177Y).
T5 sequence: T1 sequence with F169Y, K192R

The target in test [22] is MSX2 (Homo sapiens, UniProt P35548 130-214, F161Y).
Chain of MSX2 (Homo sapiens, UniProt P35548 130-214, F161Y) (P35548 130-214 F161Y): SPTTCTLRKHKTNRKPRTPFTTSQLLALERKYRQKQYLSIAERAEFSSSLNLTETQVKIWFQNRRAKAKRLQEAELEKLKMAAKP
Test [23] addresses T6, PAX4 (Homo sapiens, UniProt O43316 9-242, R227W).
T6 sequence: T1 sequence with K192R, R219W

Test [24] concerns the target HESX1 (Homo sapiens, UniProt Q9UBX0 95-180, R109Q).
Test [25] addresses HESX1 (Homo sapiens, UniProt Q9UBX0 95-180, F115L).
The target in test [26] is PRRX1 (Homo sapiens, UniProt P54821 80-166, F113S).
Chain of PRRX1 (Homo sapiens, UniProt P54821 80-166, F113S) (P54821 80-166 F113S): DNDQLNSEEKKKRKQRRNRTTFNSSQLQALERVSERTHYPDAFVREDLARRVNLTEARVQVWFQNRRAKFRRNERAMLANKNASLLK
Test [27] has as its target PRRX1 (Homo sapiens, UniProt P54821 80-166).

Chain of SHOX (Homo sapiens, UniProt O15266 103-189) (O15266 103-189): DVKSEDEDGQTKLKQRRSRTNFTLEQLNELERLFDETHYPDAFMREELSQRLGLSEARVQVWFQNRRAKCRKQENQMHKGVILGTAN
Chain of SHOX (Homo sapiens, UniProt O15266 103-189, R173C) (O15266 103-189 R173C): as the sequence (O15266 103-189) above, with R71C counted along it
Chain of ALX1 (Homo sapiens, UniProt Q15699 118-204) (Q15699 118-204): as the sequence (Q15699 118-204 L144V) above, with V27L counted along it
Chain of ALX1 (Homo sapiens, UniProt Q15699 118-204, L144R) (Q15699 118-204 L144R): as the sequence (Q15699 118-204 L144V) above, with V27R counted along it
Chain of ALX3 (Homo sapiens, UniProt O95076 139-225, L168V) (O95076 139-225 L168V): as the sequence (O95076 139-225 N203Q) above, with L30V, Q65N counted along it
Chain of ALX4 (Homo sapiens, UniProt Q9H161 200-286, Q225E) (Q9H161 200-286 Q225E): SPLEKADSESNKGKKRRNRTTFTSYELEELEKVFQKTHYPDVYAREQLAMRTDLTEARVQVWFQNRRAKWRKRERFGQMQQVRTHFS
Chain of HOXB6 (Homo sapiens, UniProt P17509 132-218, K202E) (P17509 132-218 K202E): as the sequence (P17509 132-218) above, with K71E counted along it
Chain of HESX1 (Homo sapiens, UniProt Q9UBX0 95-180, F115L) (Q9UBX0 95-180 F115L): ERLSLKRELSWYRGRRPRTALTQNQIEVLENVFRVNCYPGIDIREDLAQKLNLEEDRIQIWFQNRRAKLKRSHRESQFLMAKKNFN
Chain of PRRX1 (Homo sapiens, UniProt P54821 80-166) (P54821 80-166): as the sequence (P54821 80-166 F113S) above, with S34F counted along it
Chain of HESX1 (Homo sapiens, UniProt Q9UBX0 95-180, R109Q) (Q9UBX0 95-180 R109Q): as the sequence (Q9UBX0 95-180 F115L) above, with R15Q, L21F counted along it
Chain of ALX4 (Homo sapiens, UniProt Q9H161 200-286) (Q9H161 200-286): as the sequence (Q9H161 200-286 Q225E) above, with E26Q counted along it
Chain of MSX2 (Homo sapiens, UniProt P35548 130-214) (P35548 130-214): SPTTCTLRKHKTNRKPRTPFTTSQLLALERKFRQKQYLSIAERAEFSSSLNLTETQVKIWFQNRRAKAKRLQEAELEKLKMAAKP

With AGCTCCAG, the binding signal is 7.12 upbm affinity estimate (log intensity, higher = more binding, comparable within an allelic series) in the test with SHOX [1]; 7.91 upbm affinity estimate (log intensity, higher = more binding, comparable within an allelic series) with ALX4 [2]; 8.27 upbm affinity estimate (log intensity, higher = more binding, comparable within an allelic series) with ALX4 [3]; 6.26 upbm affinity estimate (log intensity, higher = more binding, comparable within an allelic series) with ALX1 [4]; 7.22 upbm affinity estimate (log intensity, higher = more binding, comparable within an allelic series) with SHOX [5]; 6.27 upbm affinity estimate (log intensity, higher = more binding, comparable within an allelic series) with ALX1 [6]. In addition, the binding signal in the test with ALX1 [7] is 6.1 upbm affinity estimate (log intensity, higher = more binding, comparable within an allelic series).
Turning to CCAGCTCC, the binding signal with SHOX [1] was 7.19 upbm affinity estimate (log intensity, higher = more binding, comparable within an allelic series); with HOXB6 [8] it was 8.94 upbm affinity estimate (log intensity, higher = more binding, comparable within an allelic series); with ALX3 [9], 7.65 upbm affinity estimate (log intensity, higher = more binding, comparable within an allelic series); with SHOX [5], 7.18 upbm affinity estimate (log intensity, higher = more binding, comparable within an allelic series); with ALX3 [10], 7.54 upbm affinity estimate (log intensity, higher = more binding, comparable within an allelic series); with ALX3 [11], 7.75 upbm affinity estimate (log intensity, higher = more binding, comparable within an allelic series). The binding signal with ALX3 [12] was 7.76 upbm affinity estimate (log intensity, higher = more binding, comparable within an allelic series); in the test with ALX3 [13] it was 7.69 upbm affinity estimate (log intensity, higher = more binding, comparable within an allelic series); with HOXB6 [14], 8.78 upbm affinity estimate (log intensity, higher = more binding, comparable within an allelic series).
In the case of ACAAATTA, the binding signal in the test with SHOX [1] was 11.4 upbm affinity estimate (log intensity, higher = more binding, comparable within an allelic series); in the test with PAX4 [15], 11.7 upbm affinity estimate (log intensity, higher = more binding, comparable within an allelic series); in the test with PAX4 [16], 12.3 upbm affinity estimate (log intensity, higher = more binding, comparable within an allelic series); in the test with MSX2 [17], 12 upbm affinity estimate (log intensity, higher = more binding, comparable within an allelic series); with ALX1 [4], 11.3 upbm affinity estimate (log intensity, higher = more binding, comparable within an allelic series); with ALX3 [9], 8.4 upbm affinity estimate (log intensity, higher = more binding, comparable within an allelic series). The binding signal in the test with PAX4 [18] is 12.2 upbm affinity estimate (log intensity, higher = more binding, comparable within an allelic series); with SHOX [5], 9.08 upbm affinity estimate (log intensity, higher = more binding, comparable within an allelic series); with ALX1 [6], 10.9 upbm affinity estimate (log intensity, higher = more binding, comparable within an allelic series); with PAX4 [19], 10.5 upbm affinity estimate (log intensity, higher = more binding, comparable within an allelic series); in the test with MSX2 [20] it was 13.3 upbm affinity estimate (log intensity, higher = more binding, comparable within an allelic series); with ALX3 [10], 12.2 upbm affinity estimate (log intensity, higher = more binding, comparable within an allelic series). Further, the binding signal in the test with PAX4 [21] was 11 upbm affinity estimate (log intensity, higher = more binding, comparable within an allelic series); in the test with ALX3 [11], 10.1 upbm affinity estimate (log intensity, higher = more binding, comparable within an allelic series); with ALX3 [12], 9.54 upbm affinity estimate (log intensity, higher = more binding, comparable within an allelic series); with MSX2 [22] it was 12.9 upbm affinity estimate (log intensity, higher = more binding, comparable within an allelic series); with PAX4 [23], 11 upbm affinity estimate (log intensity, higher = more binding, comparable within an allelic series); with ALX1 [7], 12 upbm affinity estimate (log intensity, higher = more binding, comparable within an allelic series). The binding signal in the test with ALX3 [13] is 8.51 upbm affinity estimate (log intensity, higher = more binding, comparable within an allelic series).
Consider AATTAGAC, for which the binding signal is 11.4 upbm affinity estimate (log intensity, higher = more binding, comparable within an allelic series) with SHOX [1]; 11.7 upbm affinity estimate (log intensity, higher = more binding, comparable within an allelic series) with PAX4 [15]; 12.2 upbm affinity estimate (log intensity, higher = more binding, comparable within an allelic series) with PAX4 [16]; 12 upbm affinity estimate (log intensity, higher = more binding, comparable within an allelic series) with PAX4 [18]; 9.23 upbm affinity estimate (log intensity, higher = more binding, comparable within an allelic series) with SHOX [5]; 10.6 upbm affinity estimate (log intensity, higher = more binding, comparable within an allelic series) with PAX4 [19]. Besides, the binding signal with PAX4 [21] is 11 upbm affinity estimate (log intensity, higher = more binding, comparable within an allelic series); with HESX1 [24], 8.68 upbm affinity estimate (log intensity, higher = more binding, comparable within an allelic series); with HESX1 [25], 7.81 upbm affinity estimate (log intensity, higher = more binding, comparable within an allelic series); with PAX4 [23] it was 11 upbm affinity estimate (log intensity, higher = more binding, comparable within an allelic series).
As for AATAATAC, the binding signal in the test with SHOX [1] is 9.32 upbm affinity estimate (log intensity, higher = more binding, comparable within an allelic series); in the test with PRRX1 [26], 10.6 upbm affinity estimate (log intensity, higher = more binding, comparable within an allelic series); with ALX3 [10], 10.3 upbm affinity estimate (log intensity, higher = more binding, comparable within an allelic series); with PRRX1 [27], 12.3 upbm affinity estimate (log intensity, higher = more binding, comparable within an allelic series).
